# Screen size: about 69,000 compounds; about 8,600 (12%) showed an effect of 50% or more. This is one part of a sample in which strong results are shown more often than they occur.
# Tested on: Plasmodium berghei
# Assay: Screen against P. berghei liver stage (PbLuc), transformed with Luciferase, at 10uM
# Assay type: functional, HepG2
# Settings: tested at 10 uM
row,SMILES,INHIBITION [%]
1,COC1CCN(CC(=O)NCc2ccc(OCC(N)=O)cc2)CC1,2.45
2,CC(C)(C)c1cc(NC(=O)CNC2CCc3ncnn3C2)on1 (configuration not stated),48.4
3,CCS(=O)(=O)N1CCCC(n2nnn(-c3ccccc3)c2=O)C1 (configuration not stated),-8.5455
4,CC[C@H]1CN(C(=O)CCn2c(C)cccc2=O)CC[C@@]1(C)O,-22.7
5,Cc1cccc(C)c1NC(=O)CC(CN1CCN(C)CC1)C(=O)O (configuration not stated),5.21
6,CCn1ccnc1CN1CCN(C(C)C(=O)N2CCCCCC2)CC1 (configuration not stated),30.6
7,CC1(C)CNC(=O)c2nc(-c3ccccc3)[nH]c2C1,18.8
8,O=C1CC(c2ccc(F)cc2)Cc2[nH]c(=O)c(C(=O)O)cc21 (configuration not stated),-67.9
9,CC(C)c1noc(C2CCCN2S(=O)(=O)Cc2ccc(F)cc2)n1 (configuration not stated),28.7
10,NC(=O)CCn1cc(CNCCCc2ccccc2O)c2ccccc21,88.5
11,CN1CC[C@H](c2ccccc2)[C@@H]2[C@H]1CCCCN2C(=O)c1cnccn1,57.4
12,N#Cc1cc(F)ccc1NCC1CCN(S(=O)(=O)C(F)F)CC1,65.3
13,Cn1nc(C(C)(C)C)cc1NC(=O)Cn1ccnc1,11.2
14,O=C1CC[C@@H]2[C@@H](CCN2C(=O)c2ccsc2)N1Cc1ccncc1,63.7
15,CC(=O)N1CCCC(Cc2cnc(C(=O)N3CCC(C)CC3)cn2)C1 (configuration not stated),6.32
16,Cc1cc(-c2nn(C)c(Cl)c2CN2CCOCC(O)C2)no1 (configuration not stated),41.8
17,COc1ncccc1NC(=O)N(CC(C)C)C1CC1,-2.19
18,O=C(c1nc(=O)[nH][nH]1)N1CCCC(c2cc(C(F)(F)F)[nH]n2)C1 (configuration not stated),29.1
19,c1cncc(C2COC3(CCN(Cc4cccs4)CC3)C2)c1 (configuration not stated),0.618
20,Cc1ccc2c(c1)CN(CC(=O)NCCc1ccc(F)cc1)CC(C)O2 (configuration not stated),-46.4
21,Cc1cnn(CC2CCCCN2C(=O)Cc2c(C)noc2C)c1 (configuration not stated),8.53
22,Cc1cnn(CC2CN(CC(=O)Nc3cccnc3)CCO2)c1 (configuration not stated),67.5
23,Cn1cc(N2C[C@@H]3CN(CC4CCOCC4)C[C@@H]3C2=O)cn1,68.4
24,CN(C)C(=O)NCc1ncn2c1CN(Cc1ccco1)CCC2,28.2
25,CCc1noc(CN(CC(=O)N2CCCCC2)c2cccc(C)c2)n1,18
26,c1ccc(CN2CCCC(CNc3ncnc4c3CCNCC4)C2)cc1 (configuration not stated),45

row,SMILES,INHIBITION [%]
1,COCC1CN(Cc2ccc(C)o2)Cc2cn(C)nc21 (configuration not stated),29.7
2,CCS(=O)(=O)c1ccccc1N1CCC(N)CC1,31.8
3,COC(=O)C1CN(Cc2nc(C(C)(C)C)cs2)C[C@@H](C)O1 (some centres not stated),21.7
4,COC(C)c1cccc(NC(=O)N(CCC#N)Cc2ccccn2)c1 (configuration not stated),27.8
5,O=c1[nH]c2cn(-c3ccc(Cl)cc3)c(=O)n2[nH]1,-20.6
6,COc1cccc(CN2C[C@@H]3CC[C@@](O)(c4ccccn4)[C@@H]3C2)c1OC,24.8
7,Cc1cc(CN(C)CCC(O)c2ccccc2)nn1C (configuration not stated),-3.3
8,Cc1c(CN2CCCC2c2cncc(CN3CCCC3)n2)cnn1C (configuration not stated),12.9
9,Cc1ccccc1-n1c(C)cc(=O)[nH]c1=O,33.4
10,CCC(C)c1ccc(NC(=O)C2CCN(C(=O)N(C)C)CC2)cc1 (configuration not stated),76.9
11,COc1ccccc1NC(=O)N1CCCC1c1ccco1 (configuration not stated),1.45
12,O=C(C1CC1)N1CCCC1C1CCN(Cc2ccccc2)CC1 (configuration not stated),-12.6
13,Cc1cccc2c1nc1n2[C@@H](CNC(=O)Cc2ccccc2)COC1,-33.8
14,O=C(NCc1nccs1)N1CCOC(c2ccccc2Cl)C1 (configuration not stated),19.9
15,Cn1c(=O)c2sccc2n(Cc2ccccc2)c1=O,36.8
16,CCOC(=O)[C@H]1CNC[C@@H]1C(=O)OCC,0.868
17,CCOC(=O)CCC(=O)NC(C)c1ccc(NC(=O)CC)cc1 (configuration not stated),37.1
18,CCSC1=Nc2c(cnn2-c2ccc(Cl)cc2)C2=NCCCN12,-37.1
19,N#Cc1cccc(N2CC3(CCN(C(=O)c4ccncc4)C3)CC2=O)c1 (configuration not stated),21.5
20,COc1ccc2c(c1)OCC(Cc1ccc(N)nc1C)C2 (configuration not stated),76.3
21,CCC[C@H]1CN(S(C)(=O)=O)C[C@@H]1NC(=O)c1ccc(COC)cc1,23.9
22,Cc1cc(C)nc(N2CCN(C(=O)c3ccc(C4CCCO4)s3)CC2)n1 (configuration not stated),36.8
23,Cc1[nH]c2nc(CNc3cccc(Cl)c3)nn2c(=O)c1C,-10.7
24,Nc1nc2c(c(N3CCCC3)n1)CCN(Cc1ccccn1)CC2,41.5
25,C=C(C)CNC(C)c1ccc(S(C)(=O)=O)c(F)c1 (configuration not stated),-13.1
26,COCCc1noc(CN2CC(n3nc(C)cc3C)C2)n1,-57.4

row,SMILES,INHIBITION [%]
1,Cc1ccc(-c2cc(N)c(=O)n(CC(=O)NC3CCCCC3)n2)s1,55.2
2,Cc1cccc(NC(=O)[C@@H]2CCCN2Cc2nnc(C(C)C)n2C)n1,24.3
3,O=C(NCC1CCC1)c1ccnc(-n2ccnc2)c1,-13.6
4,CCCN1CCN(c2nc(N)nc3c2nc(C)n3C)CC1,13.1
5,Cc1nn(C)c(C)c1C1CCCN1Cc1nc(C2CC2)no1 (configuration not stated),21.2
6,Cn1c(C2CCCN2C(=O)CN2CSCC2=O)nc2ccccc21 (configuration not stated),59.3
7,CNC(=O)N1CCC(=Cc2ccccc2)CC1,-27.4
8,O=C1CC2(CCN(Cc3ccc(Cl)s3)C2)C(=O)N1 (configuration not stated),61.6
9,O=C(c1cscn1)N1CC[C@@H]2[C@@H]1CCN2C1CCOC1 (some centres not stated),12.6
10,CSc1nccc(N2CCC3(CCCN(CC4CC4)C3)C2)n1 (configuration not stated),-21.9
11,CC(C)c1nc(CC(=O)Nc2nc(CN3CCCCCC3)cs2)cs1,59.7
12,CN1CCC(N(Cc2ccncc2)C(=O)COCC2CCCCO2)CC1 (configuration not stated),17.2
13,Cc1cnccc1N1CCN(C(=O)CCCN2CCCCC2)CC1,21.7
14,CC(C)Cn1nnnc1SC(C(=O)NCc1cccnc1)C(C)C (configuration not stated),16.9
15,N#Cc1cc(F)ccc1NCC1CCS(=O)(=O)CC1,-3.26
16,Cc1cc(CN2CCC3(CC2)COC(COc2ccccn2)C3)no1 (configuration not stated),-19.8
17,CN1CCO[C@H]2CN(C(=O)c3ccoc3)C[C@H]21,54.4
18,CC(C)c1noc(C(C)N2CCN(Cc3nnc(C4CC4)o3)CC2)n1 (configuration not stated),0.914
19,Cc1nc2c(N(CCC(N)=O)CCc3ccccc3)ncnc2o1,19.2
20,Cc1ccc(N(CC(=O)c2ccc(Br)cc2)C2=NCCCCC2)cc1,87.6
21,CCc1nc(-c2ccc(NC(=O)N3CCCC3)cc2)no1,-81
22,Cc1noc(C)c1CN1C[C@@H]2COC[C@@H](C(=O)N3CCCCO3)[C@@H]2C1,39.2
23,COc1ccc2cc(NC(=O)CCNc3ncccn3)cnc2c1,41.5
24,CN(C)[C@H]1COC[C@@H]2CN(Cc3ccc4c(c3)OCO4)C[C@@H]21,12.1
25,Cn1nc(C2CCCN(Cc3ccccc3)C2)c2nccnc21 (configuration not stated),64.9
26,CC(c1ccccc1)N(C)C(=O)CN1CCCc2cc(F)cc(F)c21 (configuration not stated),76.1

row,SMILES,INHIBITION [%]
1,CCc1nc(CN2CC[C@@](O)(CCOC)[C@H](C)C2)cs1,0.868
2,CCS(=O)(=O)N1C[C@@H](O)[C@H](N2CCc3ccccc3C2)C1,9.98
3,CCN(CC)C(=O)N1CCOCC1c1c(C)nn(C)c1C (configuration not stated),10.7
4,O=C(CCc1ccsc1)NS(=O)(=O)Cc1ccon1,55.4
5,Cc1cnc(CN2CCCC2c2noc(C(C)C)n2)cn1 (configuration not stated),9.54
6,Cc1cnn(CCNc2nc(C)cc(N(C)C)n2)c1,21.5
7,COCCCn1ccc(NS(=O)(=O)c2cc(C)c(F)cc2F)n1,-15.3
8,Cn1cnnc1SCc1cc2c(cc1Br)OCO2,49
9,Cc1nccn1C1CCCN(C(=O)c2cccc(OCC(N)=O)c2)C1 (configuration not stated),-0.219
10,COC(=O)COn1c(SC(C)C)nc2ccccc2c1=O,28.3
11,Cn1nc2c(cc1=O)CN(CCOc1ccccc1C#N)CC2,74.8
12,CCN(CC)c1ncc(CNC2CCc3nc(C(C)C)nn3C2)s1 (configuration not stated),-3.54
13,CCC1=N[C@@]2(CC[C@@H]3CN(Cc4ccc(Cl)cc4)C[C@@H]32)C(=O)N1C,50.6
14,COc1cccc(N2CCC(CNC(=O)NCc3ccco3)C2)c1 (configuration not stated),-51
15,Cc1ccc(N2CCN(C(=O)COc3nccc(C)n3)CC2)nn1,50.5
16,CNC(=O)c1n[nH]c2c1C(c1cccc3nsnc13)CC(=O)N2 (configuration not stated),46.9
17,Cc1nc(C(Cc2ccsc2)NC(=O)CCN2CCOCC2)sc1C (configuration not stated),-11.95
18,Cc1nnc(NC(=O)NC2CCOc3ccccc32)s1 (configuration not stated),13.5
19,O=C(c1c2c(NCC3CC3)ncnc2n2ccccc12)N1CCCC1,26.5
20,Cc1ncccc1O[C@H]1CCN(C(=O)c2cccs2)CC[C@@H]1O,23.3
21,O=C(c1ccc(F)cc1)N1CCN2C[C@H](OCc3ccccn3)C[C@H]2C1,-1.71
22,O=C(NC1CCS(=O)(=O)C1)c1cn(C2CC2)c(=O)c2ccccc12 (configuration not stated),43.9
23,CCC(C)N(Cc1cccnc1)C(=O)c1ccc(NS(=O)(=O)CC)cc1 (configuration not stated),18.8
24,C=C(Cl)CN1CCC(C(=O)c2cc(F)ccc2F)CC1,17.8
